Measurements as given in PubChem BioAssay (Tox21).
Results filed as inconclusive are left out. Active and inactive are the calls of the source. Unless noted, calls follow the shape of the dose curve; as a rule, active = well fitted curve in the direction sought with a large enough effect in the repeat runs; inconclusive = weak or mixed curves; inactive = no such curve, though single readings can be large; an effect the other way counts as inactive or inconclusive.

Tests used:
[1] = qHTS assay to identify aromatase inhibitors - cell viability counter screen (AID 743084);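 also: cells stimulated with testosterone during compound exposure; nearly all actives have a fitted effect of over 55% in size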
[2] = target: Aryl hydrocarbon receptor (Homo sapiens) (UniProt P35869); assay: qHTS assay to identify small molecule that activate the aryl hydrocarbon receptor (AhR) signaling pathway (AID 743085); also: nearly all actives have a fitted effect of over 15% in size; also: potency is read from the fitted curve at half-maximal effect;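 as to activation: HG2L7.5c1 human HepG2 liver cells with stably integrated DRE-driven firefly reporter; series mostly up to about 70 µM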
Chain of Aryl hydrocarbon receptor (Homo sapiens) (P35869 whole entry, looked up): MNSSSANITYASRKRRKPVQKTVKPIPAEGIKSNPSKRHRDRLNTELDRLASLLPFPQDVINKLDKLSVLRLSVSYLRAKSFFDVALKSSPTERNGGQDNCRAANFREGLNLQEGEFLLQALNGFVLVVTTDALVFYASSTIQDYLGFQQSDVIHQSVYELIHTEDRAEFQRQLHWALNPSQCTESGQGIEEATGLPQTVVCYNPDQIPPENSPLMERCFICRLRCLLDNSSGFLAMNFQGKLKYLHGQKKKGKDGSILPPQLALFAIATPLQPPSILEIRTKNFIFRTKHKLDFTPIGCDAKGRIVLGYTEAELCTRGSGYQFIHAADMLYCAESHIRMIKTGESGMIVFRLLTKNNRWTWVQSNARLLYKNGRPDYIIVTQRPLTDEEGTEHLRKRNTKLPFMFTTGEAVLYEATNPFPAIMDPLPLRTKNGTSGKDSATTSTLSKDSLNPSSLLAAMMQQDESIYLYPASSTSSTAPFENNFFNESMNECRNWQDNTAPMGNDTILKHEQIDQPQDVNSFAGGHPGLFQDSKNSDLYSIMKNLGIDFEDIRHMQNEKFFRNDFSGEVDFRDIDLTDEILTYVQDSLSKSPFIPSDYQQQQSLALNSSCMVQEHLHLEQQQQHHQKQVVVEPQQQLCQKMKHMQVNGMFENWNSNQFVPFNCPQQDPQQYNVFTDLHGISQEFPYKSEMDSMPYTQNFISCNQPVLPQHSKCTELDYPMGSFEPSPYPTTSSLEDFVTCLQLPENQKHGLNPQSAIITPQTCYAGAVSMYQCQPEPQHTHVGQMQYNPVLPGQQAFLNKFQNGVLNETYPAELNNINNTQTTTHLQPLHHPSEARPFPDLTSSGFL
Outline: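 AhR agonist activity is inferred from enhanced light output of a DRE-controlled firefly luciferase reporter in HepG2 cells, measured with ONE-Glo following 24 h treatment at 37C.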

[3] = qHTS assay to identify small molecule that activate the aryl hydrocarbon receptor (AhR) signaling pathway - cell viability counter screen (AID 743086);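 also: HepG2 liver cells carrying the AhR DRE luciferase reporter; series mostly up to about 70 µM; nearly all actives have a fitted effect of over 45% in size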
Outline: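 HepG2-AhR-luc (HG2L7.5c1) cells, 4000/well, were preincubated 5 h at 37C, exposed to compound in qHTS format for 24 hr at 37C, then given CellTiter-Fluor for 30 min; viability was read as fluorescence in the reporter wells.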

[4] = target: Peroxisome proliferator-activated receptor gamma (Homo sapiens) (UniProt P37231); assay: qHTS assay to identify small molecule agonists of the peroxisome proliferator-activated receptor gamma (PPARg) signaling pathway (AID 743094; active = well fitted activation curve with a large enough effect in the signal ratio in the repeat runs, not every such curve was filed as active; the % refers to the signal ratio)
Chain of Peroxisome proliferator-activated receptor gamma (Homo sapiens) (P37231 whole entry, looked up): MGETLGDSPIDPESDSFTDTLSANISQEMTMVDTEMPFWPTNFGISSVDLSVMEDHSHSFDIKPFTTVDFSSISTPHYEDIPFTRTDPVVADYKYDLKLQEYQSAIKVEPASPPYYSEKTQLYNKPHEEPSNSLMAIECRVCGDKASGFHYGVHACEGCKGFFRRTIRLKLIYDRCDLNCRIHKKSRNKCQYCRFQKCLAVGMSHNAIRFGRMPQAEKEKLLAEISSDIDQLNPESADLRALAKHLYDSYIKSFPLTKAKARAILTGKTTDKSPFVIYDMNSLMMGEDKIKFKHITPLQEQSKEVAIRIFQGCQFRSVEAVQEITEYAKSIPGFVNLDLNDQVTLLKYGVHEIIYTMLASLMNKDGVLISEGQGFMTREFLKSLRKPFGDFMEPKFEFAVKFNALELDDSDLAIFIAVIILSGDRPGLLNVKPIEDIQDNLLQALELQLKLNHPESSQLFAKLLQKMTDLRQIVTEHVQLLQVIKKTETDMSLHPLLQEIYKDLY
Outline: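 Agonist activity was taken from a beta-lactamase reporter (FRET substrate, 1 h at room temperature) in HEK293H cells carrying a PPARg UAS-bla construct. Compounds in DMSO were incubated 17 h at 37C after a 5 h cell pre-incubation.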

[5] = target: Peroxisome proliferator-activated receptor gamma (Homo sapiens) (UniProt P37231); assay: qHTS assay to identify small molecule antagonists of the peroxisome proliferator-activated receptor gamma (PPARg) signaling pathway (AID 743191; calls by dose curve; also: series mostly up to about 63 µM; nearly all actives have a fitted effect of over 30% in size)
Outline: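 GeneBLAzer PPARg UAS-bla HEK293H cells carrying a UAS-driven beta-lactamase reporter were plated at 3000 cells/well, preincubated 5 h at 37C, then given compound for 17 h at 37C; LiveBLAzer B/G FRET substrate was read after 1 h at room temperature.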

[6] = qHTS assay to identify small molecule antagonists of the peroxisome proliferator-activated receptor gamma (PPARg) signaling pathway - cell viability counter screen (AID 743194); conditions: Potency: co-treated with 50 nM rosiglitazone; also: nearly all actives have a fitted effect of over 55% in size
Outline: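 PPARg-UAS-bla HEK293H cells were plated, rested 5 h at 37 C, then treated with compounds plus rosiglitazone (50 nM final) for 17 h at 37 C; viability was then read by CellTiter-Glo luminescence after 30 min at room temperature.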

[7] = qHTS assay for small molecule agonists of the antioxidant response element (ARE) signaling pathway (AID 743202; active = well fitted activation curve with a large enough effect in the signal ratio in the repeat runs, not every such curve was filed as active; the % refers to the signal ratio; also: potency is read from the fitted curve at half-maximal effect)
Outline: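 Steps: seed ARE-bla HepG2 cells (2,000/well); incubate 5 h at 37 C; add compounds by pin tool; incubate 16 h at 37 C; add FRET substrate; read fluorescence after 2 h at RT.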

[8] = qHTS assay for small molecule agonists of the antioxidant response element (ARE) signaling pathway - cell viability counter screen (AID 743203; calls by dose curve; also: nearly all actives have a fitted effect of over 55% in size)
Outline: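 Viability counter screen: CellTiter-Glo luminescence, read after 30 min at room temperature, in ARE-bla HepG2 wells. Compound exposure lasted 16 h at 37C/5% CO2, following a 5 h pre-incubation of the cells after plating.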

[9] = qHTS assay for small molecule activators of the heat shock response signaling pathway - cell viability counter screen (AID 743209); also: nearly all actives have a fitted effect of over 50% in size
Outline: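 Cytotoxicity counter screen run in the same wells as the heat-shock bla reporter assay: HeLa HSE-bla cells, 5 h compound exposure at 37 C, viability read by CellTiter-Glo luminescence.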

[10] = qHTS assay for small molecule activators of the heat shock response signaling pathway (AID 743210; active = well fitted activation curve with a large enough effect in the signal ratio in the repeat runs, with a control signal flat, not every such curve was filed as active; the % refers to the signal ratio;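 also: HeLa cells with beta-lactamase reporter driven by heat shock elements; series mostly up to about 63 µM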)
Outline: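 Activation of heat shock element-controlled beta-lactamase expression is measured in HeLa cells by LiveBLAzer FRET fluorescence, with compound exposure lasting 5 h at 37 C and substrate loading 2.5 h at room temperature.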

[11] = target: Peroxisome proliferator-activated receptor delta (Homo sapiens) (UniProt Q03181); assay: qHTS assay to identify small molecule agonists of the peroxisome proliferator-activated receptor delta (PPARd) signaling pathway (AID 743212; calls by dose curve)
Chain of Peroxisome proliferator-activated receptor delta (Homo sapiens) (Q03181 whole entry, looked up): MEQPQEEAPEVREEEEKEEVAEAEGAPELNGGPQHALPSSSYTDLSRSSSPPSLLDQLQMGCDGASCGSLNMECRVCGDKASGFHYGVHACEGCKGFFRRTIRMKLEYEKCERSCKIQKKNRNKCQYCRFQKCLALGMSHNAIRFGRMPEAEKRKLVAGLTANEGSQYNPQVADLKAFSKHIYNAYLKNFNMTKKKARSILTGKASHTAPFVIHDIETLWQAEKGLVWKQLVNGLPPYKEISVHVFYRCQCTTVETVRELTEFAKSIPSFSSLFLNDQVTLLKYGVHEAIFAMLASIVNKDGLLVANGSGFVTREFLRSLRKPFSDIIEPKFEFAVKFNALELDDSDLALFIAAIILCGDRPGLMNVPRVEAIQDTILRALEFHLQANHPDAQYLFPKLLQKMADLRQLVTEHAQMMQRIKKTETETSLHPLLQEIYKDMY
Outline: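 Cells expressing a UAS-driven beta-lactamase reporter (PPARd-bla HEK293H) were given test compounds after a 5 h settle and kept at 37 C. Reporter activity was then measured as FRET fluorescence using LiveBLAzer B/G substrate.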

[12] = qHTS assay to identify small molecule antagonists of the peroxisome proliferator-activated receptor delta (PPARd) signaling pathway - cell viability counter screen (AID 743213); also: nearly all actives have a fitted effect of over 50% in size
Outline: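 Luminescence from CellTiter-Glo, added after the bla read and incubated 30 min at room temperature, gives viability of HEK293H PPARd-bla cells exposed to compounds for 17 h at 37 C with 300 nM L165041.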

[13] = target: Peroxisome proliferator-activated receptor delta (Homo sapiens) (UniProt Q03181); assay: qHTS assay to identify small molecule antagonists of the peroxisome proliferator-activated receptor delta (PPARd) signaling pathway (AID 743215; active = well fitted inhibition curve with a large enough effect in the signal ratio in the repeat runs, not every such curve was filed as active; the % refers to the signal ratio;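 also: cells stimulated with agonist L165041 at 300 nM final during compound exposure; series mostly up to about 62 µM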)
Outline: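 Agonist L165041 (300 nM final) added with compound to PPARd-bla HEK293H UAS-bla reporter cells; 17 h incubation at 37 C. Read-out: LiveBLAzer FRET substrate, 2 h at room temperature, fluorescence intensity.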

[14] = qHTS assay to identify small molecule agonists of the farnesoid-X-receptor (FXR) signaling pathway - cell viability counter screen (AID 743218); also: nearly all actives have a fitted effect of over 45% in size
Outline: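 Viability counter screen in the same wells: CellTiter-Glo luminescence, 30 min room-temperature incubation, measured after the beta-lactamase read. Cells were GeneBLAzer FXR-UAS-bla HEK 293T, compound-treated 16 h at 37C.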

[15] = qHTS assay to identify small molecule antagonists of the farnesoid-X-receptor (FXR) signaling pathway - cell viability counter screen (AID 743221; active = well fitted cell-killing curve with a large enough effect in the repeat runs, not every such curve was filed as active; also: nearly all actives have a fitted effect of over 50% in size)
Outline: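 After a 5 h settling period, FXR-bla HEK 293T cells receive compound and chenodeoxycholic acid (50 uM final) and incubate 16 h at 37 C; CellTiter-Glo luminescence, read after 30 min at room temperature, reports cell viability.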

[16] = target: Vitamin D3 receptor (Homo sapiens) (UniProt P11473); assay: qHTS assay to identify small molecule agonists of the vitamin D receptor (VDR) signaling pathway (AID 743222; calls by dose curve)
Chain of Vitamin D3 receptor (Homo sapiens) (P11473 whole entry, looked up): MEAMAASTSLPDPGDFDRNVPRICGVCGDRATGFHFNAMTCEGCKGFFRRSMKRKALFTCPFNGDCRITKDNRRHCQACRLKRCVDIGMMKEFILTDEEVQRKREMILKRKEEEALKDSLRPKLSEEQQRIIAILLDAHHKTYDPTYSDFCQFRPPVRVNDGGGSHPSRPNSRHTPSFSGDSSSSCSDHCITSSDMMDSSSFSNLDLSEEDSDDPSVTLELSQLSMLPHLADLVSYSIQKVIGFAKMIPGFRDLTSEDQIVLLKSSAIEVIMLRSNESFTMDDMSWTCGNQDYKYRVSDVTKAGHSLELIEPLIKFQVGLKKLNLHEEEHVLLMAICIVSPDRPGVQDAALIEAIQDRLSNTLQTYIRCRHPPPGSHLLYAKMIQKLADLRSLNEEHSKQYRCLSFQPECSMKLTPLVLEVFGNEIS
Outline: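 Agonist mode, beta-lactamase reporter: fluorescence from LiveBLAzer B/G FRET substrate (2 h, room temperature) read after 16 h compound treatment at 37 C of VDR-bla cells, which were pre-incubated 4 h after seeding.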

[17] = target: Vitamin D3 receptor (Homo sapiens) (UniProt P11473); assay: qHTS assay to identify small molecule antagonists of the vitamin D receptor (VDR) signaling pathway (AID 743223; active = well fitted inhibition curve with a large enough effect in the signal ratio in the repeat runs, not every such curve was filed as active; the % refers to the signal ratio)
Outline: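 Reporter line VDR-bla; stimulus 1alpha,25-(OH)2 vitamin D3, 3 nM final; compound co-addition, 16 h 37C/5% CO2; LiveBLAzer B/G substrate 2 h RT; fluorescence intensity.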

[18] = qHTS assay to identify small molecule agonists of the peroxisome proliferator-activated receptor delta (PPARd) signaling pathway - cell viability counter screen (AID 743211); also: nearly all actives have a fitted effect of over 55% in size
Outline: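 qHTS cell viability: PPARd-bla HEK293H; 17 h cpd, 37C; CellTiter-Glo, luminescence at 30 min RT.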

[19] = target: Bile acid receptor (Homo sapiens) (UniProt Q96RI1); assay: qHTS assay to identify small molecule antagonists of the farnesoid-X-receptor (FXR) signaling pathway (AID 743217; active = well fitted inhibition curve with a large enough effect in the signal ratio in the repeat runs, not every such curve was filed as active; the % refers to the signal ratio)
Chain of Bile acid receptor (Homo sapiens) (Q96RI1 whole entry, looked up): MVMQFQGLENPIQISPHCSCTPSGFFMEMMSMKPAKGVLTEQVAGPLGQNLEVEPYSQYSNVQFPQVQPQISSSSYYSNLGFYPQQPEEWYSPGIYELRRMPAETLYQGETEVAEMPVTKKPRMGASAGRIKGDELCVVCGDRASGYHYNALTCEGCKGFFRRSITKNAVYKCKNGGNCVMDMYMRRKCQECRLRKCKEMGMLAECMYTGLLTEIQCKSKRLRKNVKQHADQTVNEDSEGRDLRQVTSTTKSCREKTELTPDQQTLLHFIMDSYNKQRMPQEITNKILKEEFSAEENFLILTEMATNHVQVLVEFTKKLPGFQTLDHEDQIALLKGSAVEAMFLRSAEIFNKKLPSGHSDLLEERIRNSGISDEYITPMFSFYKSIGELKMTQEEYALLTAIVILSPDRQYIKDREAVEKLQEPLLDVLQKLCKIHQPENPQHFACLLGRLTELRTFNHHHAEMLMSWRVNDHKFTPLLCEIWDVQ
Outline: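 Antagonist mode: chenodeoxycholic acid at 50 uM final stimulates a UAS-driven beta-lactamase reporter in HEK 293T FXR-bla cells during 16 h, 37C compound exposure. Read-out is FRET substrate fluorescence after 2 h at room temperature.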

[20] = target: Bile acid receptor (Homo sapiens) (UniProt Q96RI1); assay: qHTS assay to identify small molecule agonists of the farnesoid-X-receptor (FXR) signaling pathway (AID 743220; active = well fitted activation curve with a large enough effect in the signal ratio in the repeat runs, not every such curve was filed as active; the % refers to the signal ratio)
Outline: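 FXR-UAS-bla HEK 293T cells carrying a UAS-driven beta-lactamase reporter were plated for 5 h at 37C/5% CO2, then exposed to DMSO-dissolved Tox21 10K compounds for 16 h at 37C. A LiveBLAzer B/G FRET substrate was loaded for 2 h at room temperature before fluorescence reading.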

Measured: Potency

c1coc(-c2nc3ccccc3[nH]2)c1
inactive: [1] | [3] | [4] | [5] | [6] | [7] | [8] | [9] | [10] | [11] | [12] | [13] | [14] | [15] | [16] | [17]
active: [2] 30.6 µM

N#CCCC#N
inactive: [1] | [2] | [3] | [4] | [5] | [6] | [7] | [8] | [9] | [10] | [18] | [11] | [13] | [19] | [14] | [20] | [15] | [16] | [17]

CN(C)CCc1ccc(O)cc1
inactive: [1] | [2] | [3] | [4] | [5] | [6] | [7] | [8] | [9] | [10] | [18] | [11] | [12] | [13] | [19] | [20] | [15] | [16]

CN1CCN(C(=O)O[C@H]2c3nccnc3C(=O)N2c2ccc(Cl)cn2)CC1
inactive: [1] | [2] | [3] | [4] | [5] | [6] | [7] | [8] | [9] | [10] | [18] | [12] | [19] | [14] | [20] | [15] | [16] | [17]

Clc1cccc(N2CCNCC2)c1
inactive: [1] | [2] | [3] | [4] | [5] | [6] | [7] | [8] | [9] | [10] | [18] | [11] | [12] | [19] | [14] | [20] | [15] | [16]

ClC(Cl)Br
inactive: [1] | [2] | [3] | [4] | [5] | [6] | [7] | [8] | [9] | [10] | [18] | [11] | [12] | [13] | [14] | [15] | [16]

CCCCCCI
inactive: [1] | [2] | [3] | [4] | [5] | [6] | [7] | [8] | [9] | [10] | [18] | [11] | [12] | [13] | [19] | [14] | [20] | [15]

CC(=O)Nc1cc([As](=O)(O)O)ccc1O
inactive: [1] | [2] | [3] | [4] | [5] | [6] | [7] | [8] | [9] | [18] | [11] | [12] | [13] | [19] | [14] | [20] | [15] | [16]

CCC1(c2ccccc2)C(=O)N=C(O)NC1=O (centres undefined)
inactive: [1] | [2] | [3] | [4] | [5] | [6] | [7] | [8] | [9] | [10] | [18] | [11] | [12] | [13] | [14] | [15] | [16] | [17]

OCCBr
inactive: [1] | [2] | [3] | [4] | [5] | [6] | [8] | [9] | [10] | [18] | [12] | [19] | [14] | [20] | [15] | [16] | [17]
active: [7] 27.4 µM

CCOP(=O)(OCC)OP(=O)(OCC)OCC
inactive: [1] | [2] | [3] | [4] | [5] | [6] | [7] | [8] | [9] | [10] | [18] | [11] | [12] | [13] | [19] | [14] | [20] | [15] | [16]

OCCSCSCCO
inactive: [1] | [2] | [3] | [4] | [5] | [6] | [7] | [8] | [9] | [10] | [18] | [11] | [12] | [13] | [14] | [15] | [16] | [17]

CCOP(=S)(OCC)Oc1nc(Cl)n(C(C)C)n1
active: [2] 10.9 µM
inactive: [1] | [3] | [4] | [5] | [6] | [7] | [8] | [9] | [10] | [18] | [14] | [16] | [17]

OC(Cn1cncn1)(c1ccc(F)cc1)c1ccccc1F (centres undefined)
inactive: [1] | [2] | [3] | [4] | [5] | [6] | [7] | [8] | [9] | [10] | [18] | [12] | [13] | [14] | [16] | [17]

O=NN1CCCCC1
inactive: [1] | [2] | [3] | [4] | [5] | [6] | [7] | [8] | [9] | [10] | [18] | [11] | [12] | [13] | [14] | [15] | [16] | [17]
